These results are taken from paper PMC7862700, “An all-to-all approach to the identification of sequence-specific readers for epigenetic DNA modifications on cytosine”.

Holding throughout (experiment): DAPPL (digital affinity profiling via proximity ligation, sequencing); 10 mM Tris-HCl pH 7.5, 50 mM NaCl, 1 mM DTT, 4% glycerol, room temperature, 30 min; GST-TFs on glutathione beads, 16-mer random dsDNA library, 0.1% formaldehyde crosslink after washing; high values mean tight binding
The target in assay [1] is T1, FEV (Homo sapiens, UniProt Q99581 1-238).
T1 sequence: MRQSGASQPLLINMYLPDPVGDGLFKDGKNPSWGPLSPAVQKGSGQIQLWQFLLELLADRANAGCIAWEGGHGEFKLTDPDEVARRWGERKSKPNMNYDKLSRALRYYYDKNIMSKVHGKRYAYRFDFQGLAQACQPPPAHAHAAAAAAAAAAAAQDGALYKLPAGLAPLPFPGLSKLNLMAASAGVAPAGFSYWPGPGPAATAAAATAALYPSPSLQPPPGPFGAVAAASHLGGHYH
The following applies: protein: recombinant; tags: N-terminal GST; dsDNA, one strand shown. The method in brief: (§1)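 Binding signal is each hexamer's read frequency for a factor divided by its frequency in the tag-only sample. The factors were GST-fused human transcription factors from yeast, captured on glutathione beads, DNA-barcoded and pooled with that sample. Pools were incubated with 200 nmole of a random double-stranded 16-mer DNA library in Tris/NaCl/DTT/glycerol buffer at room temperature for 30 min, then washed, crosslinked with 0.1% formaldehyde, proximity-ligated with BsaI/T4 ligase (1 h, 37 °C), PCR-amplified and sequenced on an Illumina NextSeq500.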

The target of assay [2] is ETV5 (Homo sapiens, UniProt P41161 1-510). The note with it: protein: recombinant; tags: N-terminal GST; dsDNA, one strand shown. The method in brief: as §1
Sequence of ETV5 (P41161 whole entry): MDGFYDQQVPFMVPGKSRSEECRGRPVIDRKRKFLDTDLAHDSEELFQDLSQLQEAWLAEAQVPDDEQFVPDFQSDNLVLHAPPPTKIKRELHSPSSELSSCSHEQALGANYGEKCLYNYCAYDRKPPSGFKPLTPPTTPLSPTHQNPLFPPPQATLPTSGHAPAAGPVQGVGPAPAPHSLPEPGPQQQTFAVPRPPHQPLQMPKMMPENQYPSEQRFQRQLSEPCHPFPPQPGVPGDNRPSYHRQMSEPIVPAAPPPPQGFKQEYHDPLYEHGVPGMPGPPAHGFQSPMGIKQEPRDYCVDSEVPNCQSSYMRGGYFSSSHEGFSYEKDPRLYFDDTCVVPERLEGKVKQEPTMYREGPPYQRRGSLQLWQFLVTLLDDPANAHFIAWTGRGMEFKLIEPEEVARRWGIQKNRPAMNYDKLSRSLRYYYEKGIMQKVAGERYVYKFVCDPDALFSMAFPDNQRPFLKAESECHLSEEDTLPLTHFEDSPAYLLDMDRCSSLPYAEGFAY
Assay [3] concerns the target HSF1 (Homo sapiens, UniProt Q00613 1-529). The following applies: protein: recombinant; tags: N-terminal GST; chain copies: 3; dsDNA, one strand shown. The procedure, abridged:
as §1

Assay [4] deals with T2, SPIC (Homo sapiens, UniProt Q8N5J4 1-248).
T2 sequence: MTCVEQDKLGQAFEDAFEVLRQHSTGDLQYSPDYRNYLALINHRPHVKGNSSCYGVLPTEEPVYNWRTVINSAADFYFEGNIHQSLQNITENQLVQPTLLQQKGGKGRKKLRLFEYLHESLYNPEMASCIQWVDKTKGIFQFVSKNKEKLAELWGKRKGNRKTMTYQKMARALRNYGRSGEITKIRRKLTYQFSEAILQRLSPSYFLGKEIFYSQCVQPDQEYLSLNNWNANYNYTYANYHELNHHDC
The note with it: protein: recombinant; tags: N-terminal GST; dsDNA, one strand shown. The procedure, abridged:
as §1

Assay [5] concerns the target ELF4 (Homo sapiens, UniProt Q99607 1-663). The note with it: protein: recombinant; tags: N-terminal GST; dsDNA, one strand shown. The method in brief: as §1
Assay [6] concerns the target T3, ELK4 (Homo sapiens, UniProt P28324-2 1-405).
T3 sequence: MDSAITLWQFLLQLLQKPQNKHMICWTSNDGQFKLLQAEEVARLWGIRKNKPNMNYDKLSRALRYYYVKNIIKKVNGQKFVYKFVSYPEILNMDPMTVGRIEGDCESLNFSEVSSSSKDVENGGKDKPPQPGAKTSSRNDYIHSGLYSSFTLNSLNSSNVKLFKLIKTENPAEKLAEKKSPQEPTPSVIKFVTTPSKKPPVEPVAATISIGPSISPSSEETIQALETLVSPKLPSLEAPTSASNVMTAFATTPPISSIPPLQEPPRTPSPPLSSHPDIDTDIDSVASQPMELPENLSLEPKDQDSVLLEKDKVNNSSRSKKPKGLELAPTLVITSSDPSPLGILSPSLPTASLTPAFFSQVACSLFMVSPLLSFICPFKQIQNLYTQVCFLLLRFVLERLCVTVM
The following applies: protein: recombinant; tags: N-terminal GST; dsDNA, one strand shown. The procedure, abridged:
as §1

Assay [7] deals with T4, ETV2 (Homo sapiens, UniProt O00321 1-342).
T4 sequence: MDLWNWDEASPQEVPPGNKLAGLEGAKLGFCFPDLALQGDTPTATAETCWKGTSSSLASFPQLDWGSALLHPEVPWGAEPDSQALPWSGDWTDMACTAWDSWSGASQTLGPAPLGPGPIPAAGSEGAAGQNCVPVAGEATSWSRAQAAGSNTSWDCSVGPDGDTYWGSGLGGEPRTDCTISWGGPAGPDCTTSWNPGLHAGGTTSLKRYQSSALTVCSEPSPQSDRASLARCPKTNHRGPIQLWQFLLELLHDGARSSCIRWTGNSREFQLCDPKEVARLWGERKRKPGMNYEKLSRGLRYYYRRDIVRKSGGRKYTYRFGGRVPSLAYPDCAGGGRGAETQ
The following applies: protein: recombinant; tags: N-terminal GST; dsDNA, one strand shown. The method in brief:
as §1

The target in assay [8] is T5, ELF3 (Homo sapiens, UniProt P78545 1-371).
T5 sequence: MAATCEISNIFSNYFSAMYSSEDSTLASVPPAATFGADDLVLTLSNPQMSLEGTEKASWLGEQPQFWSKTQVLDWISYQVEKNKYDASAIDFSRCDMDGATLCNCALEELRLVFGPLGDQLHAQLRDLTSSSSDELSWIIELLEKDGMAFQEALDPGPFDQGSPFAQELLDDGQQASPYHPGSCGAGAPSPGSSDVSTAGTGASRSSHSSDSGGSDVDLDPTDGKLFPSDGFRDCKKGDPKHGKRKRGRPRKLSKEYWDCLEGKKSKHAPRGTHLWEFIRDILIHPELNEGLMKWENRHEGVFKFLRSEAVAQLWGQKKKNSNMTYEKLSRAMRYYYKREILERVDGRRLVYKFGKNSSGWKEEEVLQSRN
The following applies: protein: recombinant; tags: N-terminal GST; dsDNA, one strand shown. The method in brief: as §1

Assay [9] addresses CRX (Homo sapiens, UniProt O43186 1-299). The following applies: protein: recombinant; tags: N-terminal GST; dsDNA, one strand shown. The procedure, abridged: as §1
The target of assay [10] is ETV1 (Homo sapiens, UniProt P50549 1-477). The following applies: protein: recombinant; tags: N-terminal GST; dsDNA, one strand shown. The procedure, abridged: as §1
Sequence of ETV1 (P50549 whole entry): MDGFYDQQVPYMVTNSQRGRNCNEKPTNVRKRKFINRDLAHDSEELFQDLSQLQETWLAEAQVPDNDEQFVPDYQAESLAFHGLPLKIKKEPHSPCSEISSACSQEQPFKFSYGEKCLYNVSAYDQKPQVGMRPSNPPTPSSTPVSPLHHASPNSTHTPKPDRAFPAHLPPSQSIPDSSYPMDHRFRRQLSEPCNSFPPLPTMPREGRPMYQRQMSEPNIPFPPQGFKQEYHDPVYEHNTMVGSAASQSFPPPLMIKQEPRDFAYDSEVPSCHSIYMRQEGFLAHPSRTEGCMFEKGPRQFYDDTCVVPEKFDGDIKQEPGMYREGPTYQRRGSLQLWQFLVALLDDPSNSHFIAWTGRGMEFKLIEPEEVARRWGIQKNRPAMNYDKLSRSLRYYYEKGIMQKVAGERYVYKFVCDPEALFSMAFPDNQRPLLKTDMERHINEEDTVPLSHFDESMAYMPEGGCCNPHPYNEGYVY
Assay [11] has as its target T6, ERF (Homo sapiens, UniProt P50548 1-548).
T6 sequence: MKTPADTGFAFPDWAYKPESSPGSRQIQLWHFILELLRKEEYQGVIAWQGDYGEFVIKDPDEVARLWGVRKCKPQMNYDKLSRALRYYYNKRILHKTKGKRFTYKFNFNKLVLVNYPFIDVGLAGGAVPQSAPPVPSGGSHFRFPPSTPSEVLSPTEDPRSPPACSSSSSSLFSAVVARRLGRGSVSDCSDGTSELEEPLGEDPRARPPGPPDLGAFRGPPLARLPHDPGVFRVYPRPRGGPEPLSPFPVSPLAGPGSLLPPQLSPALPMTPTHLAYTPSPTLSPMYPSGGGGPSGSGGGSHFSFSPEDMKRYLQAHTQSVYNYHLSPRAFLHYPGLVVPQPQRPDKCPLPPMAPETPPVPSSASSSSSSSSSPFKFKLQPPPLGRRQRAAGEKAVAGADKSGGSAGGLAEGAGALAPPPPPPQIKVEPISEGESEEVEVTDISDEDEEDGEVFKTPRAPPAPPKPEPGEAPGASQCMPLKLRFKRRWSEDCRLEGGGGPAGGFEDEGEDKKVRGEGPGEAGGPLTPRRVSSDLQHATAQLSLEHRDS
The following applies: protein: recombinant; tags: N-terminal GST; dsDNA, one strand shown. The method in brief:
as §1

Assay [12] deals with T7, ETV3L (Homo sapiens, UniProt Q6ZN32 1-361).
T7 sequence: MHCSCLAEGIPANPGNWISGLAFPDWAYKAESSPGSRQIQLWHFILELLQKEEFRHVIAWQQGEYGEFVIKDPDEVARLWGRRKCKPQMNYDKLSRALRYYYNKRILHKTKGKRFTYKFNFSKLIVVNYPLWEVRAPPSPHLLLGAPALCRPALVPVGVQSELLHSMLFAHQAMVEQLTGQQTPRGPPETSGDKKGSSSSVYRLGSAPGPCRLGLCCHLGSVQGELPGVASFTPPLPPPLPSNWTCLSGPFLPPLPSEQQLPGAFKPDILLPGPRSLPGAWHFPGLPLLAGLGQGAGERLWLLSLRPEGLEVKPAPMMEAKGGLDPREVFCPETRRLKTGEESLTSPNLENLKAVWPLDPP
The note with it: protein: recombinant; tags: N-terminal GST; dsDNA, one strand shown. The procedure, abridged: as §1

Assay [13] addresses T8, ETS2 (Homo sapiens, UniProt P15036 1-469).
T8 sequence: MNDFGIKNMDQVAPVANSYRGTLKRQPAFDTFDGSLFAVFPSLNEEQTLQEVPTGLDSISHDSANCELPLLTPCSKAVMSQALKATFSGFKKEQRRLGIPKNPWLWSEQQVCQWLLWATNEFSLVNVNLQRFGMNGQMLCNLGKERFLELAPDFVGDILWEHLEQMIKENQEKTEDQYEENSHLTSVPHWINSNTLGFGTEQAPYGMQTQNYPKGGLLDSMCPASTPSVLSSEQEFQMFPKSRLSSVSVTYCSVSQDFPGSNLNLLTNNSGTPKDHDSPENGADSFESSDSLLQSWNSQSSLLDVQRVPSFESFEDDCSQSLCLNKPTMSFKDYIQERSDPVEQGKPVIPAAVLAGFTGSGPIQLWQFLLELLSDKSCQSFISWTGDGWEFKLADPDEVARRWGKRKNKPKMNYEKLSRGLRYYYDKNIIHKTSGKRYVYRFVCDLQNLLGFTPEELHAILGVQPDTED
The following applies: protein: recombinant; tags: N-terminal GST; dsDNA, one strand shown. The method in brief: as §1

Assay [14] addresses T9, SPDEF (Homo sapiens, UniProt O95238 1-335).
T9 sequence: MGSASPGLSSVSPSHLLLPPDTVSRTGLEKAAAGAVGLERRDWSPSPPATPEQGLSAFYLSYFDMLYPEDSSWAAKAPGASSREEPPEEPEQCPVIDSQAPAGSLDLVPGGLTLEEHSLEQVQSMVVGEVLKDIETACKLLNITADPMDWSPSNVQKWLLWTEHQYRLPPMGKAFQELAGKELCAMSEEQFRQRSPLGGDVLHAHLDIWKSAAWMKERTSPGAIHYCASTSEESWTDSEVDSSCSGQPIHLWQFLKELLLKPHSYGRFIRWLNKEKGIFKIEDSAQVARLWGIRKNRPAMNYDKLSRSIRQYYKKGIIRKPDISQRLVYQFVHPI
The note with it: protein: recombinant; tags: N-terminal GST; dsDNA, one strand shown. The procedure, abridged: as §1

The target of assay [15] is T10, ETV7 (Homo sapiens, UniProt Q9Y603 1-341).
T10 sequence: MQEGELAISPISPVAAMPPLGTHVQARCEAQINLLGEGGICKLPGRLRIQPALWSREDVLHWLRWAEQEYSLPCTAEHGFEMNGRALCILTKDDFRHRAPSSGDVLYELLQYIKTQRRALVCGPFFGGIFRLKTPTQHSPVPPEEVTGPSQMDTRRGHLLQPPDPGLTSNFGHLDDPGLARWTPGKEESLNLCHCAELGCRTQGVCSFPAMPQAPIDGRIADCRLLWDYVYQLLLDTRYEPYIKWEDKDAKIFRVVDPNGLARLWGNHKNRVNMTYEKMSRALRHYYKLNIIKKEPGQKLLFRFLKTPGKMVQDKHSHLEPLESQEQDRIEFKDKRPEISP
The note with it: protein: recombinant; tags: N-terminal GST; dsDNA, one strand shown. The method in brief: as §1

Assay [16] concerns the target T11, ELF5 (Homo sapiens, UniProt Q9UKW6-2 1-255).
T11 sequence: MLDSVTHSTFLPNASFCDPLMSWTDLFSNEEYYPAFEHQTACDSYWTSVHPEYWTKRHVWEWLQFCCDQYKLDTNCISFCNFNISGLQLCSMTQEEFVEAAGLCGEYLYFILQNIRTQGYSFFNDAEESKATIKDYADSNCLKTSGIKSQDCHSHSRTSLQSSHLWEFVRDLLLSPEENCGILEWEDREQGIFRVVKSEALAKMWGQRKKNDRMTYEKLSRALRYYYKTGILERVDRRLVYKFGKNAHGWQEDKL
The note with it: protein: recombinant; tags: N-terminal GST; dsDNA, one strand shown. The procedure, abridged:
as §1

Assay [17] concerns the target T12, ETV3 (Homo sapiens, UniProt P41162-2 1-143).
T12 sequence: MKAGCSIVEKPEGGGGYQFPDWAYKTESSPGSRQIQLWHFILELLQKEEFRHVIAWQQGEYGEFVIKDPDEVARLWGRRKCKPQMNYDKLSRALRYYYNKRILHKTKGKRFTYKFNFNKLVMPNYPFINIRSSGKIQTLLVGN
The following applies: protein: recombinant; tags: N-terminal GST; dsDNA, one strand shown. The method in brief: as §1

Assay [18] has as its target ETV6 (Homo sapiens, UniProt P41212 1-452). The following applies: protein: recombinant; tags: N-terminal GST; dsDNA, one strand shown. The procedure, abridged:
as §1

Sequence of ETV6 (P41212 whole entry): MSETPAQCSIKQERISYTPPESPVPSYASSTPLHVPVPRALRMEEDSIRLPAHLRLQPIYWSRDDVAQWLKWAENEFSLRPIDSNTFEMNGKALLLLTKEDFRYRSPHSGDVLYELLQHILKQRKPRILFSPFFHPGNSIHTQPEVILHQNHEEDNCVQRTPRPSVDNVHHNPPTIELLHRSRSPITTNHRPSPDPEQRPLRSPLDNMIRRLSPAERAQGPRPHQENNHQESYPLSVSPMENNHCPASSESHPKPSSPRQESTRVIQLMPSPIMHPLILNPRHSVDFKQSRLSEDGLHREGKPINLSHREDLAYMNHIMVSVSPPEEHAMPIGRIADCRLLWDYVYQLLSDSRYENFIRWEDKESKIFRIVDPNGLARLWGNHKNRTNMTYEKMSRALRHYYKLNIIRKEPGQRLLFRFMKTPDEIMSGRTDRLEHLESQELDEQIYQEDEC
Sequence of HSF1 (Q00613 whole entry): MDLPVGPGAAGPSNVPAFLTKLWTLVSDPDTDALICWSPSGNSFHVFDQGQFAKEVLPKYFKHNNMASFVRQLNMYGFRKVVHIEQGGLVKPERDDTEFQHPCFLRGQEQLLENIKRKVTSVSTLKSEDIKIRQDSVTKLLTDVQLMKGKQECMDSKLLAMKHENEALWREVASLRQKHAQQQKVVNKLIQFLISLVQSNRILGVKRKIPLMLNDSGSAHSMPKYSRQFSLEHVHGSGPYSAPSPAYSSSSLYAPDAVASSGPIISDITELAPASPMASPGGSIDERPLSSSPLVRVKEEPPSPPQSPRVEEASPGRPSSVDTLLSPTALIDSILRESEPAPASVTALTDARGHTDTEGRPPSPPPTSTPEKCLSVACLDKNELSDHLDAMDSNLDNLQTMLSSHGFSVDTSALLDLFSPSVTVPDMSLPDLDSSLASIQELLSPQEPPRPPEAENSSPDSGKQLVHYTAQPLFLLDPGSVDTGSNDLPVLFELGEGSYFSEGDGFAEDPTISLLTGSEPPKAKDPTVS
Sequence of CRX (O43186 whole entry): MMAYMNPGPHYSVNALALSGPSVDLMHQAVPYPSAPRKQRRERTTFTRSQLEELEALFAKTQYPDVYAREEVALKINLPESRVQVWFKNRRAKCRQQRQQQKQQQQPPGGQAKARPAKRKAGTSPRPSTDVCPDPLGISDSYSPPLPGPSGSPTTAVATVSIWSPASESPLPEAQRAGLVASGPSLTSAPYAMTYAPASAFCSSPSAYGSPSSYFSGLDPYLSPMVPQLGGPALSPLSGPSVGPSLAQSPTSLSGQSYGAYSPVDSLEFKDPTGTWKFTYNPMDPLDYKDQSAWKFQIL
Sequence of ELF4 (Q99607 whole entry): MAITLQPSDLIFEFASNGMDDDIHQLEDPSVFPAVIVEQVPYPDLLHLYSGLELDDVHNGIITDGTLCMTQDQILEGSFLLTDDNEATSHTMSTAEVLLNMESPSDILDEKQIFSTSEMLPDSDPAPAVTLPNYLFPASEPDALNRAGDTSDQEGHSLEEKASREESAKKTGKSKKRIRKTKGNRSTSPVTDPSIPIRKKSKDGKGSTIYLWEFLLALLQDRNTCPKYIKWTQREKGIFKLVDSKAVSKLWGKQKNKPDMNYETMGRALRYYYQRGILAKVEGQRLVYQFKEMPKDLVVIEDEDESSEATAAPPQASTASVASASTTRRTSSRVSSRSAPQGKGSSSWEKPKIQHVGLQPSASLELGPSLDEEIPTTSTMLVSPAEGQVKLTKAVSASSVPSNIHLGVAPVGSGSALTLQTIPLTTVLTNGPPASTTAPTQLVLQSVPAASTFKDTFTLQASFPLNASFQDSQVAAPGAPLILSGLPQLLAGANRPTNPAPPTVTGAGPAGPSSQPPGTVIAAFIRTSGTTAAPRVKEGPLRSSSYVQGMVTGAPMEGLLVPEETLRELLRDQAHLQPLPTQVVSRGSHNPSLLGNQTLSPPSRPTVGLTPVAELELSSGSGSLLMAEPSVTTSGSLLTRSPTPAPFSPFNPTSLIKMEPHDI

Regarding ACTTCA, the binding signal in [1] was 1.38 fold enrichment (6-mer frequency, TF over GST control); in assay [2], 1.42 fold enrichment (6-mer frequency, TF over GST control); in assay [3] it was 1.18 fold enrichment (6-mer frequency, TF over GST control); in [4], 1.55 fold enrichment (6-mer frequency, TF over GST control); in assay [5], 1.33 fold enrichment (6-mer frequency, TF over GST control); in [6], 1.56 fold enrichment (6-mer frequency, TF over GST control). In addition, the binding signal is 1.37 fold enrichment (6-mer frequency, TF over GST control) in [7]; 1.44 fold enrichment (6-mer frequency, TF over GST control) in assay [8]; 1.17 fold enrichment (6-mer frequency, TF over GST control) in assay [9]; 1.48 fold enrichment (6-mer frequency, TF over GST control) in assay [10]; 1.33 fold enrichment (6-mer frequency, TF over GST control) in assay [11]; 1.4 fold enrichment (6-mer frequency, TF over GST control) in [12]. The binding signal in assay [13] is 1.42 fold enrichment (6-mer frequency, TF over GST control); in assay [14] it was 1.37 fold enrichment (6-mer frequency, TF over GST control); in assay [15], 1.54 fold enrichment (6-mer frequency, TF over GST control); in assay [16], 1.4 fold enrichment (6-mer frequency, TF over GST control); in assay [17], 1.29 fold enrichment (6-mer frequency, TF over GST control); in assay [18], 1.35 fold enrichment (6-mer frequency, TF over GST control).
